G9a inh = G9a (human) methyltransferase inhibition. Q96KQ7. G9a H3K9 monomethylation, AlphaScreen, 2 h. Potency, µM (highest dose often 102 µM), inactives show top-dose activity, negative = inhibition, usual class: inhibitors. 350,000 compounds, 8.8% hits; further: on the % scale 0 is the no-effect control and ±100 the full control effect; nearly all actives have a fitted effect of over 75% in size
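G9a (20 nM) was preincubated 15 min with compound, then reacted 2 h at room temperature with 500 nM biotin-H3K9 peptide and 20 µM SAM. Monomethyl-H3K9 detected by AlphaScreen using anti-H3K9me1 antibody.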
Sfp inh = inhibitors of Bacillus subtilis Sfp phosphopantetheinyl transferase. AID 1490. Potency, µM, inactives show largest response in the series, negative = inhibition, actives largely listed as inhibitors. 310,000 compounds, 3.5% hits. Q9F4F7. Biochemical Sfp PPTase activity, qHTS;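 further: the enzyme is Sfp with the accession as filed and its product quenches rhodamine fluorescence; 0% = enzyme reaction without inhibitor and -100% = no enzyme wells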
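Buffer: 50 mM Hepes-Na pH 7.6, 10 mM MgCl2, 0.01% Nonidet P-40, 0.01% BSA. Enzyme 15 nM, pre-exposed to compound 15 min; substrates then added and fluorescence change tracked over 30 min.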
12-LOX inh = inhibitors of human 12S-lipoxygenase ALOX12 | purified 12hLO, xylenol orange hydroperoxide absorbance | 580,000 compounds, 1.1% hits | Potency, µM (series often up to 108 µM), inactives show at the top dose activity change, negative = inhibition, most hits filed as inhibitors | AID 1671190; further: on the % scale 0 is the no-effect control and ±100 the full control effect
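Purified human 12hLO at 150 nM in 25 mM Hepes, 0.01% Triton X-100, pH 7.0, preincubated 15 min at room temperature with compound. Reaction started with 40 uM arachidonic acid, 30 min at room temperature. Hydroperoxide measured by Fe-xylenol orange, 573/405 nm absorbance ratio.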
Glioma ERSR ind = inducers of ER stress response in human glioma cells; AID 602332; U87-MG GRP78 promoter luciferase reporter, 16 h; 420,000 compounds, 0.02% hits; Potency, µM, without a hit: at the highest dose activation, hits mostly activators; further: series mostly up to about 76 µM; % of control where 0% means no effect; nearly all actives have a fitted effect of over 35% in size
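ERSR induction read as luciferase luminescence (Bright-Glo, 10 min at room temperature) in stably transfected human U87-MG glioma cells exposed to compounds for 16 h, using GRP78 as sensor.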
VDR inhibitor = inhibitors of human vitamin D receptor; P11473; VDR-SRC2-3 peptide fluorescence polarization, 2 h; Potency, µM, without a hit: max response, negative = inhibition, actives largely listed as inhibitors; 400,000 compounds, 0.93% hits; further: on the % scale 0 is the no-effect control and ±100 the full control effect
Target sequence (P11473 whole entry, looked up): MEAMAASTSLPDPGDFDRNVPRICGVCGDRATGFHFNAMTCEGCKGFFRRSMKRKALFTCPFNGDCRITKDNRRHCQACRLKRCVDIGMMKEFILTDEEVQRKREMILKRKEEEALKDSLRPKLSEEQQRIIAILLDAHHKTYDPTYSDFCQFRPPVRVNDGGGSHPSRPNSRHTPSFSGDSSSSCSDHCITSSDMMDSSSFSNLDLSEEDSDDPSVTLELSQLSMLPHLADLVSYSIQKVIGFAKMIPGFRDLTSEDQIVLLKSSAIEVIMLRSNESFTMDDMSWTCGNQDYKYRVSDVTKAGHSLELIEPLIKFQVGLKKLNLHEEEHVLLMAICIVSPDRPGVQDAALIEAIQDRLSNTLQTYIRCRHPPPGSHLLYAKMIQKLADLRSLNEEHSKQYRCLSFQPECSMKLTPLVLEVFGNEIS
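Reagent solutions, kept cold and dark, are dispensed first; compounds are then pinned in at 23 nl, plates briefly spun, and incubated 2 h at ambient temperature. Inhibition of VDR–SRC2-3 peptide binding is read by fluorescence polarization.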
Active calls of the source: *; ? = inconclusive; nt = no result given; [ ] = another dose, or the depositor's remark. The full list was thinned out, with hits kept by preference. The call rests on the fitted dose curve; in most records, active means well fitted curve in the direction sought with a large enough effect; inconclusive means small, poorly fitted or top-dose-only effect, or another doubt; inactive means no such curve, though single readings can be large; an effect the other way counts as inactive or inconclusive. Potency means the concentration at half of the fitted maximal effect.

SMILES	G9a inh	Sfp inh	12-LOX inh	Glioma ERSR ind	VDR inhibitor
Cc1c(Cl)cccc1NC(=O)CCC(=O)N/N=C/c1ccc[nH]1	18µM*	45µM*	-14%	-2%	-12%
COc1ccc(OC)c(CNc2nc3ccccc3n2CCN2CCCCC2)c1	?	79µM*	-20%	-2%	7%
O=C(c1cc2ccccc2o1)N1CCN(Cc2nc3ccccc3s2)CC1	nt	nt	18µM*	0%	nt
Cc1csc(NC(=O)NCC2CCCC(CNC(=O)Nc3nc(C)cs3)C2)n1 (stereo not given)	14µM*	-9%	?	-1%	5%
CC(=O)Nc1ccc(NC(=O)CN2C(=O)NC(c3ccc(C)cc3)C3=C2COC3=O)cc1 (stereo not given)	nt	nt	20%	nt	nt
O=C(CSc1nc2ccc(Cl)cc2[nH]1)c1c[nH]c2ccccc12	20µM*	23%	-23%	0%	-8%
Cc1c(O)c(=O)n(-c2ccccc2)n1C	8.9µM*	?	?	-4%	1%
O=c1oc2ccccc2nc1/C=C(\O)c1ccc(Br)cc1	nt	56µM*	nt	4%	-9%
COc1ccc(N(CC(=O)NC2CCCC2)S(=O)(=O)c2ccc(NC(C)=O)cc2)cc1	-2%	8%	-12%	-3%	-12%
COc1cc(OC)cc(C(=O)NNC(=S)NC(=O)c2cccnc2)c1	28µM*	1%	?	-8%	-10%
COc1cc(C=O)c(Br)cc1OCCc1ccccc1	nt	nt	-14%	nt	nt
Cn1c(=O)c2c(nc(SCc3ccccc3)n2Cc2ccccc2)n(C)c1=O	nt	nt	-7%	nt	nt
Cc1cccc(-n2nc([N+](=O)[O-])c(=NCc3cccnc3)n2O)c1	nt	15%	4%	-2%	13%
CCOC(=O)C1=C(C)OC(N)=C(C#N)C1c1cc(C)sc1C (stereo not given)	nt	5%	103%	2%	2%
COc1ccc(NC(=O)Nc2c(NC3CCCCC3)c3ccccc3oc2=O)c(OC)c1	nt	nt	13%	nt	nt
CCOC(=O)c1c(C)[nH]c(O)c1C=Nc1ccccc1	1%	?	-25%	-3%	-14%
C=C(C)C1CCC(C)(O)CC1 (stereo not given)	nt	nt	10%[176 µM]	nt	nt
CCOC(=O)CCCCC(=O)c1[nH]c(=O)[nH]c1CSc1nnc2c3cc(Br)ccc3n(C)c2n1	28µM*	?	nt	nt	nt
C=CCNCc1ccccc1OCc1ccc(C)cc1	nt	nt	7%	nt	nt
COc1ccc(-c2noc(-c3cccc(NC(=O)C4CC(=O)N(c5ccc(OC)cc5)C4)c3)n2)cc1 (stereo not given)	nt	nt	-15%	nt	nt
CCN1CCC(O)C(C)C1C (stereo not given)	nt	nt	-24%	nt	nt
CN(C)c1ccnc(Oc2ccccc2)c1C#N	-7%[12.7 µM]	?	2%	0%	15%
Cc1cccc(OCCNc2cc(N3CCN(CCO)CC3)ccc2[N+](=O)[O-])c1	45µM*	-10%	?	2%	-6%
O=c1[nH]c(CN2CCN(c3ccccc3)CC2)nc2scc(-c3ccccc3)c12	?	2%	-1%	-4%	-9%
CC(C)C(=O)N(Cc1ccc2c(c1)OCO2)Cc1ccccn1	40µM*	-16%	0%	-1%	-5%
CCn1c(C(c2ccccc2)c2ccccc2)n[nH]c1=S	7.9µM*	2%	?	-5%	12%
Brc1ccccc1-c1nc(-c2ccncc2)no1	nt	nt	8%	nt	nt
CCc1ccc(OC(=O)c2ccccc2C)c(Br)c1	nt	nt	-7%	nt	nt
COc1ccc(-n2c(-c3ccc(C)cc3)cc3c2CC(C)(C)CC3=O)c(OC)c1	13µM*	nt	2%	-6%	-10%
Cc1[nH]c2c(ccc3ccccc32)c1C	nt	nt	16µM*	nt	nt

Source: PubChem BioAssay (National Center for Advancing Translational Sciences (NCATS))
